# Only some compounds are listed: those with a hit (about 6.7% of all), similar ones and a draw of the others.
# Bead autofluor = counter-screen for toxin protease inhibitors: compound fluorescence; compound autofluorescence counterscreen, microsphere flow cytometry; hits give high values; fluorescence intensity (test concentration not listed); AID 624483; actives 3.1% (n = 360,000); in the data active means fluorescence intensity above about 16000; inconclusive means no clear call, values can overlap the other calls
# Anthrax LF inh2 = Bacillus anthracis LF protease inhibitors, primary screen, biochemical, multiplex microsphere, MLPCN library. multiplex microsphere protease cleavage assay. inhibition, % at 10 µM. actives 0.12% (n = 360,000). AID 588501, 2011; in the data active means inhibition above about 30%; inconclusive means no clear call, values can overlap the other calls; further: plate controls were buffer without enzyme for full effect and enzyme alone for no effect
# FBA Mtb inh = Mtb FBA enzyme inhibitors, primary screen, biochemical, fluorescence, strain H37Rv | Fructose-bisphosphate aldolase (Mycobacterium tuberculosis (strain ATCC 25618 / H37Rv)), … | purified M. tuberculosis FBA, fluorescence read-out | inhibition, % at 1 µM | actives 2.3% (n = 360,000) | AID 588726, 2011;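 further: 0% = vehicle and 100% = reference inhibitor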
# Target sequence (P9WQA3 whole entry, looked up): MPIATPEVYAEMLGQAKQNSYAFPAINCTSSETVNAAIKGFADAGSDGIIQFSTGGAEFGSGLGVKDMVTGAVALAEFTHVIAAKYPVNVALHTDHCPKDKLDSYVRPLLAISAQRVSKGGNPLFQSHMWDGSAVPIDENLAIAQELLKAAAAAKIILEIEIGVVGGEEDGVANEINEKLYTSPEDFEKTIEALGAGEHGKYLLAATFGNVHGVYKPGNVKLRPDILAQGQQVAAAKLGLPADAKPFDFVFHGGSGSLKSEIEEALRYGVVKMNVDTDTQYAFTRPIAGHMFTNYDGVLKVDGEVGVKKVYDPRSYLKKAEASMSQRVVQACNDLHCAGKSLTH
# BoNT-F LC inh = BoNT/F light chain protease inhibitors, primary screen, biochemical, flow cytometry, MLPCN library; AID 588497, 2011; Multiplex microsphere protease cleavage assay; Botulinum neurotoxin type F light chain protease (Clostridium botulinum); inhibition, % at 10 µM; actives 0.22% (n = 360,000); in the data active means inhibition above about 35%, passing the limit was not always enough; inconclusive means no clear call, values can overlap the other calls; further: plate controls were buffer without enzyme for full effect and enzyme alone for no effect
# BoNT-A LC inh2 = BoNT/A light chain protease inhibitors, primary screen, biochemical, flow cytometry, MLPCN library | Botulinum neurotoxin type A light chain protease (Clostridium botulinum A str. ATCC 3502) | multiplex microsphere protease substrate cleavage | inhibition, % at 10 µM | actives 0.17% (n = 360,000); in the data active means inhibition above about 30%; inconclusive means no clear call, values can overlap the other calls; further: plate controls were buffer without enzyme for full effect and enzyme alone for no effect
# GDH-TPI counter-1 = GDH-TPI coupling enzyme inhibitors, primary screen, artefact control for M. tuberculosis FBA inhibitor project, biochemical, absorbance, full deck. GDH-TPI coupled enzyme counterscreen, NADH absorbance. inhibition, % at 4.8 µM. actives 1.2% (n = 360,000); in the data active means inhibition above about 30%;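 further: 0% = DMSO wells and 100% = wells lacking the enzyme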
# Mtb FBA confirm = M. tuberculosis aldolase blockers, biochemical, fluorescence, strain H37Rv, confirmation. purified M. tuberculosis FBA, fluorescence read-out. inhibition, % at 1 µM. shares compounds with FBA Mtb inh. actives 78% (n = 5,600). AID 651616, 2012;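 further: 0% = vehicle wells and 100% = reference inhibitor wells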
# GDH-TPI counter-2 = GDH-TPI coupling enzyme inhibitors, artefact control for M. tuberculosis FBA inhibitor project, biochemical, fluorescence, high throughput; shares compounds with FBA Mtb inh; actives 81% (n = 5,600); AID 652141, 2013; inhibition, % at 1 µM; GDH-TPI coupled enzyme counterscreen; in the data active means inhibition above about 10%
# GDH-TPI dose = GDH-TPI coupling enzyme inhibitors, dose response, artefact control for M. tuberculosis FBA inhibitor project, biochemical, fluorescence, IC50 | actives 79% (n = 170) | IC50, µM | GDH-TPI coupled enzyme assay, artifact counterscreen | shares compounds with FBA Mtb inh; call rule not given here
# * marks the source's active call; other numbers are inactive results; ? = inconclusive; / = no result given; + = active, no number. Unless noted, no stated cut-off is given here; in the data, active means inhibition above about 27%; inactive means the rest.
SMILES,Bead autofluor,Anthrax LF inh2,FBA Mtb inh,BoNT-F LC inh,BoNT-A LC inh2,GDH-TPI counter-1,Mtb FBA confirm,GDH-TPI counter-2,others
CCNC(=S)N1CCc2cc(OC)c(OC)cc2C1COc1ccccc1OC (stereo unspecified),3940,-5.2,38.1*,-5.2,0.0,-5.0,+,+,
COC(=O)c1cc(C#N)c(N2CC(C)OC(C)C2)nc1C (stereo unspecified),3518,1.5,35.0*,4.4,-0.4,4.8,65.2*,44.0*,
O=[N+]([O-])c1ccccc1S(=O)(=O)N1CCCC(C(F)(F)F)C1 (stereo unspecified),/,/,40.8*,/,/,18.8,46.0*,39.2*,
Cc1ccc(C(O)c2ncc(-c3cccc4ccccc34)[nH]2)c(C)c1 (stereo unspecified),3452,-3.9,38.9*,-2.7,-0.4,-3.1,+,+,
CCOP(=O)(OCC)c1nc(-c2ccc(Cl)cc2)oc1NCc1ccccc1,4372,-0.7,78.9*,5.4,0.0,13.6,79.6*,101.5*,
COP(=O)(OC)c1nc(-c2ccccc2)oc1NCc1ccccc1,2156,-1.4,106.7*,-5.9,-0.2,4.8,86.0*,69.5*,
O=C(COc1ccc([N+](=O)[O-])cc1)Nc1nc(-c2ccccn2)cs1,5552,0.3,27.9*,-24.1,3.8,10.0,+,+,
COc1ccc(-c2cc(-c3cccnc3)c(C#N)c(N)n2)cc1,4656,-1.4,71.4*,-10.6,-0.1,6.4,134.7*,105.7*,
CCn1c2ccccc2c2cc(/C=N/n3cn[nH]c3=S)ccc21,9754,-0.9,5.0,-4.1,-1.2,20.5,/,/,
CCOC(=O)c1c(N2C(=O)Nc3ccccc3N2O)n[nH]c1-c1cccc(OC)c1,2779,-0.4,3.7,-2.1,-0.2,6.2,/,/,
Cc1sc(NC(=O)/C=C/c2ccc3c(c2)OCO3)nc1-c1ccccc1,2661,-1.0,4.0,-7.1,-0.7,12.9,/,/,
C#CCOc1ccc2c(C)cc(=O)oc2c1,6197,-3.7,40.4*,-1.5,-0.6,6.7,63.5*,43.6*,
COc1ccc2cc(C(N)=O)c(=Nc3ccccc3)oc2c1,1969,-1.6,35.6*,3.5,-0.4,13.2,10.3,-5.4,GDH-TPI dose=>10
COc1ccc(C(=O)NNC(=O)COc2ccc(Cl)cc2C)cc1S(=O)(=O)N1CCOCC1,?,2.4,-2.7,5.2,-3.2,-2.9,/,/,
O=C(Nc1nnc2n1CCS2)c1ccc(Br)o1,5236,0.6,104.6*,1.8,1.4,-7.6,127.4*,76.2*,
CC(C)CCn1c(=O)c2ccccc2n2c(CCl)nnc12,3259,-8.4,3.9,-8.8,-1.0,13.4,/,/,
CCOc1cnc(-c2ccc(OC)cc2)o1,2483,-2.4,8.7,-10.7,-0.5,-3.0,/,/,
COc1cccc2c1cc1c(=O)n(CC(=O)NC3CCCCC3)nc(C)n12,/,/,3.3,/,/,8.7,/,/,
Cc1ccnc(NC(=O)Cc2c(F)cccc2Cl)c1,/,/,2.7,/,/,8.6,/,/,
COCCn1cc(C(=O)NCc2ccco2)c2c3ccccc3n(C)c2c1=O,3495,9.0,90.9*,5.3,-0.6,14.2,+,+,
Cc1ccc(C(=O)C=Cc2ccc3c(c2)OCO3)c(C)c1,4388,-3.1,2.7,-8.2,-0.3,11.1,/,/,
N#Cc1ccc(-c2csc(NNC(=O)c3ccccc3)n2)cc1,2845,4.0,5.8,-6.1,-0.2,3.4,/,/,
COc1ccc2nc3oc(C(=O)N4CCCCC4)cc3cc2c1,2289,0.0,56.6*,1.2,0.1,24.4,83.9*,63.3*,
O=C(CCN1C(=O)c2ccccc2C1=O)N1CCN(c2ccccc2)CC1,9485,-2.2,-0.8,8.0,0.5,-6.7,/,/,
CC(C)C12CN3CC(C(C)C)(CN(C1)C3c1ccc3c(c1)OCO3)C2=O (stereo unspecified),10699,-4.7,-1.8,-0.6,-0.6,-8.8,/,/,
SMILES,Bead autofluor,Anthrax LF inh2,FBA Mtb inh,BoNT-F LC inh,BoNT-A LC inh2,GDH-TPI counter-1,Mtb FBA confirm,GDH-TPI counter-2,others
Cc1cc(C[n+]2ccccc2)c2nsnc2c1,8008,2.2,30.9*,5.1,0.7,11.2,96.5*,71.6*,
CCn1c2ccccc2c2cc(/C=N/n3cnnc3)ccc21,6354,-3.7,32.5*,-8.6,0.7,46.3*,58.9*,48.1*,
CCOC(=O)N1CCC2(CC1)NC(=O)c1ccccc1N2,3915,9.7,85.5*,-4.9,-0.5,9.3,36.7*,24.9*,
COc1ccc(NC(=O)CCCn2c(=O)[nH]c3ccccc3c2=O)cc1,3939,11.3,2.8,24.8,3.3,-0.9,/,/,
CS(=O)(=O)Nc1ccc(C2=NN(C(=O)c3ccco3)C(c3ccccc3)C2)cc1 (stereo unspecified),2346,-0.5,1.9,-2.4,-0.5,25.6,/,/,
CCCc1nc2ccc(N)cc2c(=O)n1Cc1ccccc1Cl,4029,19.4,27.9*,9.5,0.1,0.8,105.3*,83.2*,
Cc1ccc(C(=O)CN(C(=O)c2ccc(Cl)cc2)N2C(=O)CCC2=O)cc1,3399,-0.8,0.7,-3.8,-0.4,0.6,/,/,
Nc1cc(C(=O)O)ccc1Nc1ccc(F)c(F)c1,4887,-1.9,0.9,-14.2,0.0,5.0,/,/,
CCC(=O)Nc1nnc(/C=C/c2ccccc2)s1,3489,-8.9,32.7*,-12.6,-1.1,31.0*,123.8*,103.2*,
CC(=O)Nc1ccc(S(=O)(=O)N2CCc3ccccc3C2)cc1,6579,-2.3,-3.6,0.1,-0.5,7.7,/,/,
Cc1cccc(OCC(=O)Nc2ccc3nc(C)sc3c2)c1,3368,4.0,2.1,1.8,1.2,4.8,/,/,
CCOc1ccc(C2C(C(=O)OC)=CN(C(C)c3ccccc3)C=C2C(=O)OC)cc1 (stereo unspecified),3927,-9.8,70.6*,-42.5,-2.5,-4.1,+,+,
O=C(CN1CCOCC1)N1CCCc2ccccc21,4574,-3.1,0.8,-8.1,-1.1,0.0,/,/,
Cc1cc(OCC(=O)NCc2cccnc2)c2c3c(c(=O)oc2c1)CCCC3,4611,1.7,105.5*,8.0,8.1,3.7,54.9*,36.9*,
CCCCn1nc2cc(C(=O)NCCCCc3ccccc3)ccc2c1OCC,3863,-9.2,24.5,-2.4,-0.2,-1.7,/,/,

# Bioassay records deposited in PubChem BioAssay by several laboratories.
